Screens deposited in PubChem BioAssay by National Center for Advancing Translational Sciences (NCATS).
NS1 inh = blocks influenza NS1 protein function; AID 2326; Potency, µM (highest dose often 46.1 µM); 270,000 tested, 0.4% active; calls by dose curve; also: actives are rising curves; nearly all actives have a fitted effect of over 50% in size
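S. cerevisiae expressing influenza A NS1, grown in glucose, washed, then diluted 1:100 into pH 6.0 -URA galactose medium with 23 nl compound. Growth recovery read as OD600; NS1-free strain serves as control.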
Cycloheximide cs = counter-screen for Shiga toxin inhibitors: cycloheximide protein synthesis inhibition | cell reporter, cycloheximide protein synthesis inhibition counterscreen | max response, % | 300,000 tested, 12% active | AID 2314; in the data active = max response mostly above about 13%, no sharp cut-off; inactive = mostly below about 14%; also: read at 38.3 µM for the half of the compounds with a filed dose
SARS PLpro yeast = blocks SARS-CoV papain-like protease in a yeast assay | 330,000 tested, 0.19% active | Potency, µM (doses to about 32.9 µM), actives largely listed as activators | AID 485353 | S. cerevisiae expressing SARS-CoV PLpro, growth rescue; calls by dose curve; also: nearly all actives have a fitted effect of over 55% in size
Pf growth 48h = inhibits P. falciparum growth in the first generation, 48 h; P. falciparum luciferase growth in erythrocytes, 48 h; Potency, µM (top dose mostly 28.7 µM), hits mostly inhibitors; 310,000 tested, 5.9% active
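Here the parasites carry a stable luciferase gene and grow inside erythrocytes in Albumax-based RPMI medium with compound for one erythrocytic cycle. Activity is scored as loss of luminescent signal.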
Shiga toxin inh = blocks Shiga toxin action in Vero cells; Vero cells, Shiga toxin protein synthesis inhibition reporter; inhibition, % at 38.7 µM; 290,000 tested, 9.2% active; AID 2315; in the data active = inhibition mostly above about 28%, no sharp cut-off; inactive = mostly below about 43%
Pf growth 96h = inhibits malaria parasite growth, 96 h; 320,000 tested, 6.9% active; Potency, µM (doses to about 28.7 µM), actives largely listed as inhibitors; P. falciparum luciferase reporter growth, 96 h
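Infected RBCs, 2% Hct / 0.05% parasitemia final; luciferase-reporter P. falciparum; cpd 96 h, 37 C, 5% CO2; luciferase detection reagent; luminescence.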
Of the large screens only hits and unclear results are named; the others gave an inactive call. Shown are actives, neighbours in structure and some others; about 21% of the full set was active somewhere. Unless noted, calls follow the shape of the dose curve; as a rule, active = well fitted inhibition curve with a large enough effect; inconclusive = small, poorly fitted or top-dose-only effect, or another doubt; inactive = no such curve, though single readings can be large or run the other way.

Cc1ccc(/C=N/NC(=O)C(C)Oc2ccccc2[N+](=O)[O-])s1 (stereo not given)	none
CCCCOc1ccc(C(=O)N2CCCCCC2)cc1	Cycloheximide cs 28, Shiga toxin inh active
CCN(CC)c1ccc(N)cc1	Pf growth 48h 1.85µM, Pf growth 96h inconclusive (no result: NS1 inh, Cycloheximide cs, Shiga toxin inh)
CCCCCN1C2=NCCN2c2ccccc21	Pf growth 48h inconclusive, Pf growth 96h 8.3µM
COc1cc(OC)cc(C(C)=O)c1	none
CCOCCn1c(COc2ccc(C)cc2)nc2ccccc21	Cycloheximide cs 37, Shiga toxin inh 40
O=C(NCc1cccs1)C1CC(c2ccc(Cl)cc2)=NO1 (stereo not given)	Cycloheximide cs 13
Cc1ccc(OCCSCc2nc3ccccc3[nH]2)cc1	Pf growth 48h inconclusive, Pf growth 96h inconclusive
CCC/C(O)=C1\C(=O)CC(c2ccccc2)CC1=NCCc1c(C)[nH]c2ccccc12 (stereo not given)	Pf growth 48h 2.62µM, Pf growth 96h inconclusive
COC(=O)c1c(NC(C)=O)csc1C	none
CCOC(=O)C1=NN(C(C)=O)C2(CC(=O)N(c3cccc(C)c3)C2=O)C1 (stereo not given)	none
O=C1C2CC=C(Cl)CC2C(=O)N1CCN1CCOCC1 (stereo not given)	none (no result: Pf growth 48h)
Cc1ccsc1C1NC(=O)c2ccccc2N1 (stereo not given)	Cycloheximide cs 23
C/C(=N\NC(=O)c1cc(Br)ccc1O)c1cccc(NC(=O)c2ccccc2F)c1	Shiga toxin inh 43
COc1cc(C(=O)NNC(=O)CNC(=O)c2ccc(Br)o2)cc(OC)c1OC	none
Cc1cc(N/N=C/c2ccc(O)c(C)c2O)nc(-c2ccccc2O)n1	Cycloheximide cs 25, Pf growth 48h 5.9µM, Pf growth 96h inconclusive
Cc1ccc(NC(=S)N2CCN(S(=O)(=O)c3ccccc3)CC2)cc1C	Pf growth 96h inconclusive
Cc1ccc(C(=O)Cn2nnc3ccccc32)cc1[N+](=O)[O-]	Cycloheximide cs 28, Shiga toxin inh 94
COc1ccc(-c2cc3ncc(C(C)=O)c(C)n3n2)cc1	Cycloheximide cs 27.8, Shiga toxin inh 68.3, Pf growth 96h inconclusive
COC(=O)[C@]1(C)N[C@H](CN(C)C(=O)c2ccc(F)cc2)[C@@H]2C(=O)N(Cc3ccccc3)C(=O)[C@@H]21	none (no result: NS1 inh, Cycloheximide cs, Pf growth 48h, Shiga toxin inh, Pf growth 96h)
CCOc1ccc2[nH]c(C(=O)N/N=C/c3ccc(OC)cc3)cc2c1	none
CN(Cc1nc(Cc2cccc(F)c2)no1)CC1COCCO1 (stereo not given)	none
O=C(COc1ccccc1)Nc1ccccc1N1CCCCC1	Pf growth 48h inconclusive
COc1ccc(NC(=O)CSc2nc(O)cc(=O)n2-c2ccc(OC)cc2)cc1	Pf growth 48h inconclusive
CCN(CCC(=O)O)c1ccccc1	none (no result: Pf growth 96h)
O=S(=O)(NCCc1ccccc1F)c1cccc(S(=O)(=O)N2CCOCC2)c1	Pf growth 96h 6.6µM
Cc1ccc(OCC(=O)OCC(=O)Nc2ccc3c(c2)OCO3)cc1C	none (no result: NS1 inh, Cycloheximide cs, Pf growth 48h, Shiga toxin inh, Pf growth 96h)
O=C1NC(=NCc2ccccc2)S/C1=C/c1ccc(O)cc1	Cycloheximide cs 13.1, Pf growth 48h inconclusive, Pf growth 96h inconclusive
CCCC(=NCCc1c(C)[nH]c2ccccc12)C1=C(O)CC(c2ccccc2)CC1=O (stereo not given)	Pf growth 48h 13.1µM
CCOC(=O)c1[nH]c2ccc(F)cc2c1NC(=O)CN1CCN(C/C=C/c2ccccc2)CC1	Pf growth 48h 9.3µM, Pf growth 96h 5.9µM
COc1ccc(NC(=O)CN2CCN(S(=O)(=O)N(C)C)CC2)cc1	none (no result: Shiga toxin inh)
CCNC(=O)OCC(CC)NC(=O)OCC(C)C (stereo not given)	none (no result: Pf growth 96h)
O=C(Cc1ccccc1)NCCSCc1ccccc1	Cycloheximide cs 18.9
COc1ccc(COC(=O)NNC(=O)c2ccccc2Cl)cc1	Pf growth 96h inconclusive
O=C(Nc1ccc(-c2csnn2)cc1)C(Cl)(Cl)Cl	Cycloheximide cs 36.6, Pf growth 48h inconclusive, Shiga toxin inh 111.2, Pf growth 96h inconclusive
Oc1ccc(/C=N/Nc2ccc(C(F)(F)F)cn2)cc1	Cycloheximide cs 36.8, Shiga toxin inh 123.6 (no result: NS1 inh)
O=C(O)CCCNC(=O)/C(=C\c1ccc(Cl)cc1)NC(=O)c1ccccc1Br	none
Cn1c(=O)c(=O)n(C)c2cc(S(=O)(=O)NCCOc3ccccc3Cl)ccc21	none (no result: NS1 inh)
Cc1noc(C)c1CCC(=O)N1CCCC(N2CCN(c3ccc(F)cc3)CC2)C1 (stereo not given)	Pf growth 96h inconclusive
O=C(Nc1ccnn1C1CCN(Cc2cccc(OCCO)c2)CC1)C1CCOC1 (stereo not given)	Pf growth 96h 5.2µM
Cc1ccc(CNC(=O)c2cc3c(-c4ccc(Cl)cc4)nn(C)c3s2)o1	Pf growth 96h inconclusive (no result: Pf growth 48h)
COc1cccc(C(=O)N(Cc2cc3cc(C)ccc3[nH]c2=O)CC2CCCO2)c1 (stereo not given)	Pf growth 48h 9.3µM (no result: Pf growth 96h)
Cc1nc(NC(=O)c2cccnc2)ccc1Br	Cycloheximide cs 32, Shiga toxin inh 57 (no result: Pf growth 96h)
C=CCn1cc(C(=O)c2cc(Br)ccc2O)cc(C#N)c1=O	Pf growth 48h inconclusive, Pf growth 96h inconclusive
CCN(CC)S(=O)(=O)c1ccc(NS(=O)(=O)c2cccs2)cc1	none (no result: NS1 inh)
O=C(NCc1ccccn1)C1CC(c2ccc(F)cc2)=NO1 (stereo not given)	Pf growth 96h 2.9µM (no result: Pf growth 48h)
COc1ccccc1-c1c(C(F)(F)F)oc2cc(OCC(=O)Nc3ccccc3C(F)(F)F)ccc2c1=O	Pf growth 48h inconclusive, Pf growth 96h 5.2µM
CC(C)CCNC(=O)C1CCN(S(=O)(=O)c2ccc3nc4c(c(C(=O)O)c3c2)CCCCC4)CC1	SARS PLpro yeast inconclusive
O=C(Nc1ccc([N+](=O)[O-])cc1)c1cc(-c2ccccn2)nc2c(Cl)cccc12	Pf growth 96h 15µM
CC(=O)N1CCN(c2nc3cc4c(cc3nc2NS(=O)(=O)c2ccccc2)OCCO4)CC1	Pf growth 48h inconclusive
CCOC(=O)CC(=O)NC(C)(C)CCCCC(C)(C)NC(=O)CC(=O)OCC	none
CCN1C=C(Cc2ccccc2C)C2=C(C1)C(c1ccccc1C)C(C#N)=C(N)O2 (stereo not given)	Pf growth 96h 2.9µM (no result: Pf growth 48h)
NC(=O)C[n+]1cccc(CNC(=O)c2ccc(OC(F)F)cc2)c1	none (no result: NS1 inh)
COc1cccc(NC2=Nc3cccc4cccc2c34)c1	Cycloheximide cs 21, Pf growth 96h inconclusive
COc1ccc(CCN(Cc2cccs2)S(=O)(=O)c2ccc(S(=O)(=O)N(C)C3CCCCC3)cc2)cc1OC	Pf growth 48h inconclusive, Pf growth 96h inconclusive
Cc1nnc2ccc(-c3cccc(NS(=O)(=O)c4ccccc4[N+](=O)[O-])c3)nn12	Pf growth 96h 2.94µM (no result: NS1 inh, Cycloheximide cs, Shiga toxin inh)
COc1ccc(-c2noc(CCC(=O)Nc3nc4ccccc4s3)n2)cc1	none
CCOc1ccc(/C=C/C(=O)NCc2ccccc2)cc1	Cycloheximide cs 20
COc1ccc(NC(=O)CN(C)C(=O)c2ccc(OCc3ccccc3)c(OC)c2)cc1	Pf growth 96h inconclusive (no result: NS1 inh, Cycloheximide cs, Shiga toxin inh)
c1ccc2c(c1)oc1c(NCC3CCCO3)ncnc12 (stereo not given)	Cycloheximide cs 34, Shiga toxin inh 54
C/C(=N/N1CCN(c2ccccn2)CC1)c1ccc([N+](=O)[O-])cc1	Cycloheximide cs 31, Shiga toxin inh 21
CCOC(=O)C1Oc2ccccc2C(c2cccc3ccccc23)=C1C(=O)OC (stereo not given)	none (no result: NS1 inh, Pf growth 48h, Pf growth 96h)
O=C(c1ccc(CS(=O)c2cccc(Cl)c2)o1)N1CCN(c2ccccn2)CC1 (stereo not given)	Pf growth 48h inconclusive, Pf growth 96h 7.38µM
O=C(CNC(=O)c1ccc2c(c1)OCCO2)N/N=C/c1cccc(Br)c1	Pf growth 96h inconclusive (no result: NS1 inh)
